The record followed here is PubChem BioAssay (NCATS).

SMILES strings stand for the structures. “And” between values parts separate entries of the source, which are not always exact repeats. Equal values may be shown once. Inconclusive results are not listed. Values without a mark were called inactive. The source made the active and inactive calls. The call rests on the fitted dose curve; in most records, active means well fitted curve in the direction sought with a large enough effect; inconclusive means small, poorly fitted or top-dose-only effect, or another doubt; inactive means no such curve, though single readings can be large; an effect the other way counts as inactive or inconclusive.
Potency means the concentration at half of the fitted maximal effect.

One experiment in a line: qHTS of pediatric cancer cell lines to identify multiple opportunities for drug repurposing: Primary screen for A673 cells (AID 1347092). Further: nearly all actives have a fitted effect of over 45% in size. On activity change, negative = cytotoxic: on the % scale 0 is the no-effect control and ±100 the full control effect. As to conditions: A673 Ewing sarcoma viability, CellTiter-Glo ATP luminescence, 48 h; series mostly up to 46 µM; activity change, negative = cytotoxic: at the top concentration. The method in brief:
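Cells are plated, rested 5 h, dosed by pintool, incubated 48 h, then lysed with CellTiter-Glo and read by luminescence. DMSO is the neutral control; bortezomib at 2.3 uM final is the positive control.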
Background: Quantitative high-throughput screening tests each substance at several concentrations.
Turning to `Cc1ccc(Nc2nccc(N(C)c3ccc4c(C)n(C)nc4c3)n2)cc1S(N)(=O)=O`, the “activity change, negative = cytotoxic” value was -29.8%. On the same count and under the same terms, to `C[C@H](Cn1cnc2c(N)ncnc21)OCP(=O)(O)O` belongs 5.78%. For the compound `O=C(NC(Cc1cc(=O)[nH]c2ccccc12)C(=O)O)c1ccc(Cl)cc1` (centres undefined), the “activity change, negative = cytotoxic” value is -3.68%. As for `COC1=C(OC)C(=O)C(CCCCCCCCCCO)=C(C)C1=O`, the Potency is 26.6 µM (active) and 23.5 µM (active). Regarding `Cc1cccc(C#Cc2ccccc2)n1`, the “activity change, negative = cytotoxic” value was -25%.

On to `O=Nc1c(-c2c(O)[nH]c3cc(Br)ccc23)[nH]c2ccccc12`, for which the Potency was 2.35 µM (active). Still for that read-out and setting: in the case of `COc1cc2c(N3CCN(C(=O)Nc4ccc(OC(C)C)cc4)CC3)ncnc2cc1OCCCN1CCCCC1` it was 29.6 µM (active); in that of `CCOC(=O)C(C)Oc1cccc2c(=O)n(CC(=O)Nc3ccc4c(c3)OCCO4)ccc12` (centres undefined), 7.43 µM (active); in that of `CC[C@]1(O)C[C@H]2CN(CCc3c([nH]c4ccccc34)[C@@](C(=O)OC)(c3cc4c(cc3OC)N(C=O)[C@H]3[C@@](O)(C(=O)OC)[C@H](OC(C)=O)[C@]5(CC)C=CCN6CC[C@]43[C@@H]65)C2)C1`, 4.7 nM (active) and 5.3 nM (active).

For `CNC[C@H](O)c1ccc(O)c(O)c1`, the Potency is 42.9 µM (active). Consider `O=C(CS(=O)Cc1ccco1)NCC=CCOc1cc(CN2CCCCC2)ccn1` (centres undefined), for which the “activity change, negative = cytotoxic” value was -23.4%. Turning to `O=c1ccc2ccc(O)c(O)c2o1`, the Potency was 5.9 µM (active). In the case of `O=C(O)c1cccc(-c2noc(-c3ccccc3F)n2)c1`, the “activity change, negative = cytotoxic” value was -13.5%. In the case of `Cc1cccc(CN2CCN(C(c3ccccc3)c3ccc(Cl)cc3)CC2)c1` (centres undefined), the Potency was 18.7 µM (active). For the compound `O=C(O)CCNC(=O)c1ccc(N=Nc2ccc(O)c(C(=O)O)c2)cc1`, the Potency result was “inactive”. Same read-out and setting: in the case of `Nc1nc(Cl)nc2c1ncn2[C@H]1C[C@H](O)[C@@H](CO)O1` it was 2.96 µM (active). For `COc1c(O)cc2c(c1O)[C@@H]1O[C@H](CO)[C@@H](O)[C@H](O)[C@H]1OC2=O`, the “activity change, negative = cytotoxic” value is -11.3%. On the same count and under the same terms, to `c1ccc2[nH]c(-c3cscn3)nc2c1` belongs -19.5%; to `O=C(NCCO[N+](=O)[O-])c1cccnc1`, 8.75%.

The nature of another experiment: qHTS of pediatric cancer cell lines to identify multiple opportunities for drug repurposing: Primary screen for SK-N-MC cells (AID 1347093).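 On activity change, negative = cytotoxic: plate controls were DMSO neutral control for no effect and bortezomib for full effect.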 The conditions noted are these: SK-N-MC viability, CellTiter-Glo luminescence, 48 h; series mostly up to 46 µM; activity change, negative = cytotoxic: at the top concentration. The method, boiled down:
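Metabolically active cells were quantified by ATP-dependent luminescence (CellTiter-Glo, 15 min at room temperature) following 48 h treatment. Cells had been plated at 500-1,000 per well and settled for 5 h beforehand.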
For the compound `CCCOc1ccc2nc(NC(=O)OC)[nH]c2c1`, the Potency is 0.0422 µM (active). For `CCc1nc(N)nc(N)c1-c1ccc(Cl)cc1`, the Potency was 668 nM (active) and 1.18 µM (active). Still for that read-out and setting: in the case of `Cc1ncc([N+](=O)[O-])n1CC(C)O` (centres undefined) it was “inactive”; in that of `O=c1oc2cc(O)ccc2s1`, 23.5 µM (active).

Take `CN(C)C(=O)[C@H](O)[C@H](Cc1ccccc1)NC(=O)c1cc2cc(Cl)ccc2[nH]1`: the Potency was 1.18 µM (active). Take `Cc1cccc(-c2[nH]ncc2-c2ccc3ncccc3n2)n1`: the “activity change, negative = cytotoxic” value is 34.8%. With `Cc1nccn1CC1CCc2c(c3ccccc3n2C)C1=O` (centres undefined), the “activity change, negative = cytotoxic” value was -31.2%.

With `Nc1nc(N)c(N=O)c(OCC2CCCCC2)n1`, the Potency was 3.32 µM (active).

For `CCC(C)(Oc1ccc(C2(c3ccc(OC(C)(CC)C(=O)O)cc3)CCCCC2)cc1)C(=O)O` (centres undefined), the “activity change, negative = cytotoxic” value was -25.8%. For the compound `C=C(c1ccc(C(=O)O)cc1)c1cc2c(cc1C)C(C)(C)CCC2(C)C`, the Potency is 2.11 µM (active). For the compound `S=c1nc[nH]c2nc[nH]c12`, the Potency is 11.8 µM (active). On to `CN(C)[C@@H](CCOc1cccc2ccccc12)c1ccccc1`, for which the Potency was 23.5 µM (active). Turning to `O=C1c2c(O)cc(O)cc2OC(c2ccc(O)c(O)c2)C1O` (centres undefined), the Potency is 4.69 µM (active).

Regarding `Cc1ccc(Nc2nccc(N(C)c3ccc4c(C)n(C)nc4c3)n2)cc1S(N)(=O)=O`, the Potency is 8.41 µM (active) and 16.6 µM (active). As for `COC1=C(OC)C(=O)C(CCCCCCCCCCO)=C(C)C1=O`, the Potency entry is “inactive”. As for `O=Nc1c(-c2c(O)[nH]c3cc(Br)ccc23)[nH]c2ccccc12`, the Potency was 2.09 µM (active).

With `COc1cc2c(N3CCN(C(=O)Nc4ccc(OC(C)C)cc4)CC3)ncnc2cc1OCCCN1CCCCC1`, the Potency is 23.5 µM (active). Consider `CC[C@]1(O)C[C@H]2CN(CCc3c([nH]c4ccccc34)[C@@](C(=O)OC)(c3cc4c(cc3OC)N(C=O)[C@H]3[C@@](O)(C(=O)OC)[C@H](OC(C)=O)[C@]5(CC)C=CCN6CC[C@]43[C@@H]65)C2)C1`, for which the Potency was 11.8 nM (active) and 6.7 nM (active). For `CNC[C@H](O)c1ccc(O)c(O)c1`, the “activity change, negative = cytotoxic” value was -32.4% [at 16.1 µM]. Consider `Cc1cccc(CN2CCN(C(c3ccccc3)c3ccc(Cl)cc3)CC2)c1` (centres undefined), for which the Potency was 11.9 µM (active) and 18.7 µM (active). On to `COc1cc2c(cc1OC)C1CC(=O)C(CC(C)C)CN1CC2` (centres undefined), for which the “activity change, negative = cytotoxic” value was 5.06%. On to `Nc1nc(Cl)nc2c1ncn2[C@H]1C[C@H](O)[C@@H](CO)O1`, for which the Potency is 18.7 µM (active). Regarding `COc1c(O)cc2c(c1O)[C@@H]1O[C@H](CO)[C@@H](O)[C@H](O)[C@H]1OC2=O`, the “activity change, negative = cytotoxic” value was -2.66%.

The next experiment in a line: qHTS of pediatric cancer cell lines to identify multiple opportunities for drug repurposing: Primary screen for BT-37 cells (AID 1347094).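 On activity change, negative = cytotoxic: plate controls were DMSO for no effect and bortezomib for full effect.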 The conditions noted are these: BT-37 viability, CellTiter-Glo luminescence, 48 h; series mostly up to 57.3 µM; activity change, negative = cytotoxic: at the top concentration. The method in brief: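 Primary screen of approved and investigational compounds on cells in growth media at 37 degrees C, 5% CO2. MIPE set at 11-point and NPC set at 8-point dilutions; viability scored by ATP-based luminescence at 48 hours.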
For the compound `CCCOc1ccc2nc(NC(=O)OC)[nH]c2c1`, the Potency was 123 nM (active) and 27.3 nM (active). As for `CCc1nc(N)nc(N)c1-c1ccc(Cl)cc1`, the Potency is 6.92 µM (active). With `Cc1ncc([N+](=O)[O-])n1CC(C)O` (centres undefined), the Potency entry is “inactive”. For `O=c1oc2cc(O)ccc2s1`, the “activity change, negative = cytotoxic” value is -6.76%. Still for that read-out and setting: to `CCOC(=O)C1=C[C@@H](OC(CC)CC)[C@H](NC(C)=O)[C@@H](N)C1` belongs 16.1%; to `CN(C)C(=O)[C@H](O)[C@H](Cc1ccccc1)NC(=O)c1cc2cc(Cl)ccc2[nH]1`, 6.42%. As to `Cc1nccn1CC1CCc2c(c3ccccc3n2C)C1=O` (centres undefined), the Potency result was “inactive”.

In the case of `Cc1cc(O)c2c(c1)C(=O)c1cc(O)cc(O)c1C2=O`, the “activity change, negative = cytotoxic” value was -4.73%.

For the compound `N=C(N=C(N)N)N1CCOCC1`, the Potency result is “inactive”.

On to `CCC(C)(Oc1ccc(C2(c3ccc(OC(C)(CC)C(=O)O)cc3)CCCCC2)cc1)C(=O)O` (centres undefined), for which the “activity change, negative = cytotoxic” value was 15.8%.

Regarding `Cc1nc(-c2ccc(OCC(C)C)c(C#N)c2)sc1C(=O)O`, the Potency entry was “inactive”. Turning to `Cn1c(NCCN(CCO)CCCc2ccc([N+](=O)[O-])cc2)cc(=O)n(C)c1=O`, the “activity change, negative = cytotoxic” value was -6.94%. For the compound `C=C(c1ccc(C(=O)O)cc1)c1cc2c(cc1C)C(C)(C)CCC2(C)C`, the “activity change, negative = cytotoxic” value is 2.16%.

Turning to `Cc1c(OCC(F)(F)F)ccnc1CS(=O)c1nc2ccccc2[nH]1` (centres undefined), the Potency entry is “inactive”. Turning to `S=c1nc[nH]c2nc[nH]c12`, the Potency was 2.46 µM (active) and 3.43 µM (active). `O=C1c2c(O)cc(O)cc2OC(c2ccc(O)c(O)c2)C1O` (centres undefined): the “activity change, negative = cytotoxic” value is -1.19%. The same measure, in the same setting: to `C[C@H](Cn1cnc2c(N)ncnc21)OCP(=O)(O)O` belongs 16.4%. As to `O=C(NC(Cc1cc(=O)[nH]c2ccccc12)C(=O)O)c1ccc(Cl)cc1` (centres undefined), the Potency result was “inactive”. Take `COC1=C(OC)C(=O)C(CCCCCCCCCCO)=C(C)C1=O`: the Potency result is “inactive”. With `Cc1cccc(C#Cc2ccccc2)n1`, the “activity change, negative = cytotoxic” value is 6.82%. Regarding `O=Nc1c(-c2c(O)[nH]c3cc(Br)ccc23)[nH]c2ccccc12`, the Potency is 19.3 µM (active).

Consider `CCOC(=O)C(C)Oc1cccc2c(=O)n(CC(=O)Nc3ccc4c(c3)OCCO4)ccc12` (centres undefined), for which the “activity change, negative = cytotoxic” value was 4.89%.

Take `CC[C@]1(O)C[C@H]2CN(CCc3c([nH]c4ccccc34)[C@@](C(=O)OC)(c3cc4c(cc3OC)N(C=O)[C@H]3[C@@](O)(C(=O)OC)[C@H](OC(C)=O)[C@]5(CC)C=CCN6CC[C@]43[C@@H]65)C2)C1`: the Potency was 21.7 nM (active) and 17.4 nM (active). In the case of `CNC[C@H](O)c1ccc(O)c(O)c1`, the Potency entry is “inactive”. In the case of `O=C(CS(=O)Cc1ccco1)NCC=CCOc1cc(CN2CCCCC2)ccn1` (centres undefined), the “activity change, negative = cytotoxic” value was 15.9%. Turning to `O=c1ccc2ccc(O)c(O)c2o1`, the “activity change, negative = cytotoxic” value is -24.7%. Regarding `O=C(O)CCNC(=O)c1ccc(N=Nc2ccc(O)c(C(=O)O)c2)cc1`, the Potency entry was “inactive”. For the compound `COc1cc2c(cc1OC)C1CC(=O)C(CC(C)C)CN1CC2` (centres undefined), the “activity change, negative = cytotoxic” value is 7.9%. For the compound `Nc1nc(Cl)nc2c1ncn2[C@H]1C[C@H](O)[C@@H](CO)O1`, the Potency was 0.273 µM (active).

With `COc1c(O)cc2c(c1O)[C@@H]1O[C@H](CO)[C@@H](O)[C@H](O)[C@H]1OC2=O`, the “activity change, negative = cytotoxic” value was -3.33%.

As to `c1ccc2[nH]c(-c3cscn3)nc2c1`, the Potency entry is “inactive”. The same measure, in the same setting: to `O=C(NCCO[N+](=O)[O-])c1cccnc1` belongs “inactive”.
